In PubChem BioAssay AID1159580 (chemical genetic matrix, 2015):
The campaign covered roughly 5,500 compounds. About 2,000 (36%) were called active. Another 18% or so got no clear call; they are omitted. Rule as the data show it: active = normalized growth mostly below about 0.91 (no sharp cut-off); inconclusive = no clear call, values can overlap the other calls; inactive = mostly above about 0.92. The list shows a part of the results.

Test: chemical genetic growth profiling, strain panel (AID 1159580);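 also: tested at 20 µM; growth read once vehicle control cultures reached saturation at 30 °C; 1 = growth at the plate median or of vehicle wells; lower values mean less growth of the strain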
Settings: S. cerevisiae deletion strains, growth OD
[1] = locus YAL013W, strain DEP1, hits give low values
[2] = locus YAL040C, strain CLN3, hits give low values
[3] = locus YCL061C, strain MRC1 (second series), hits give low values
[4] = locus YDR363W, strain ESC2, hits give low values
[5] = locus YER002W, strain NOP16, hits give low values
[6] = locus YNL175C, strain NOP13, hits give low values
[7] = locus YNL197C, strain WHI3, hits give low values
[8] = locus YNL224C, strain SQS1, hits give low values
[9] = locus YOR083W, strain WHI5 (second series), hits give low values
[10] = locus YPL241C, strain CIN2, hits give low values

Measured: normalized growth

CC12CCC3C(CCC4=C(O)C(=O)CCC43C)C1CCC2=O (configuration not stated)
inactive: [1] 1 | [2] 0.99 | [3] 0.998 | [4] 0.984 | [5] 0.995 | locus YMR263W, strain SAP30, hits give low values 1 | [6] 1.02 | [7] 0.992 | [8] 0.969 | [9] 0.986 | [10] 1.01

C[C@]12CC[C@@H](O)CC1CC[C@@H]1[C@@H]2CC[C@]2(C)C(=O)CC[C@@H]12 (some centres not stated)
inactive: [2] 0.989 | [3] 1 | [4] 0.938 | [5] 1.02 | locus YGR078C, strain PAC10, hits give low values 0.973 | [6] 1.01 | [7] 0.993 | [8] 0.997 | [9] 0.885 | [10] 1.04
active: [1] 0.895
